Data published in PubChem BioAssay AID489043 (National Center for Advancing Translational Sciences (NCATS), 2010).
Results filed as inconclusive are left out. Activity calls are given as the source filed them. Calls come from the whole dose curve; as a rule, active = well fitted activation curve with a large enough effect; inconclusive = small, poorly fitted or top-dose-only effect; inactive = flat fitted curve, though single readings scatter.

These compounds were tested against Relaxin receptor 2 (Homo sapiens) (UniProt Q8WXD0) (assay: qHTS Assay for Agonists of the Relaxin Receptor RXFP1: RXFP2 Hit Validation). Conditions: HEK293 RXFP2 cAMP TR-FRET, 30 min; series mostly up to 115 µM; activation: at the top concentration.
Text: NIH Chemical Genomics Center [NCGC] NIH Molecular Libraries Probe Production Centers Network [MLPCN] MLPCN Grant: R03 MH085705-01A1 Assay Submitter (PI): Alexander Agoulnik NCGC Assay Overview: The relaxin hormone is involved in the variety of biological functions in normal tissues and diseases. The role of relaxin is well-established in female reproduction and parturition, mammary gland and endometrial development, maintenance of myometrial quiescence during pregnancy. Relaxin signaling through its G protein-coupled receptor (GPCR) RXFP1 results in ECM remodeling through regulation of collagen deposition, cell invasiveness, proliferation and overall tissue homeostasis. […] Recombinant human relaxin (rhRlx) is currently being tested in clinical trials as a protective agent in congestive heart failure, in treating severe preeclampsia, and as an anti-fibrotic agent in systemic sclerosis. Upon relaxin binding RXFP1 activation leads to the activation of adenylate cyclase (AC) via Gs. cAMP will activate PKA, which phosphorylates many signaling proteins. Thus, detection of cAMP increase is an easy and reliable indication of relaxin receptor activation. To screen for agonists of the relaxin receptor, a HEK293T cell line stably transfected with RXFP1 was used. RXFP1 activation was assayed by changes in cAMP levels as detected with a time-resolved fluorescence energy transfer (TR-FRET) cAMP detection kit. This assay measures activation of a cell expressing RXFP2, another GPCR targeted by relaxin, to determine the selectivity of compounds for RXFP1.
NCGC Assay Protocol Summary: This is a cell-based assay for cAMP second messenger response to screen for agonists of the RXFP2 receptor. The assay was conducted in the presence of a PDE4 inhibitor (Ro 20174). The cells were lysed and the cAMP levels were measured with a TR-FRET cAMP kit. Presence of cAMP in the cell lysate disrupts binding between the cryptate-labeled anti-cAMP and d2-labeled cAMP pair, leading to a decrease in the TR-FRET signal. Data were normalized to the controls for basal activity (buffer only) and 100% activity (29 nM porcine relaxin). The EC50 values were determined from concentration-response data modeled with the standard Hill equation 1536-well assay protocol for the HEK293 RXFP2 cAMP assay: (1) Add 3 ul HEK293 RXFP2 cell culture. 2000 cells/well in DMEM/F12, 10% FBS, 1x Pen/Strep (dispensed offline with MultiDrop Combi). (2) Incubate 16-24 hr at 37C, 5% CO2. (3) Add 1 ul 400uM Ro20174 in DPBS, 0.05% BSA, 0.005% Tween 20. (3) Add 23 nl compounds in DMSO solution. Final concentration was 0.5 - 58 uM. (4) Incubate 30 min at 37C, 5% CO2. (5) Add 1 ul cAMP-d2 in lysis buffer (HTRF cAMP HiRange kit, CisBio). (6) Add 1 ul anti-cAMP antibody-cryptate in lysis buffer (HTRF cAMP HiRange kit, CisBio). (7) Incubate 30 min at room temperature. […] Keywords: relaxin, RXFP1, RXFP2, G-protein coupled receptor, cAMP, agonist, high throughput screening, MLSMR, MLSCN, NIH Roadmap, qHTS and NCGC
Note: nearly all actives have a fitted effect of over 65% in size.
Potency is the fitted concentration of half-maximal effect.

Relaxin receptor 2 (Homo sapiens), sequence (Q8WXD0 whole entry, looked up): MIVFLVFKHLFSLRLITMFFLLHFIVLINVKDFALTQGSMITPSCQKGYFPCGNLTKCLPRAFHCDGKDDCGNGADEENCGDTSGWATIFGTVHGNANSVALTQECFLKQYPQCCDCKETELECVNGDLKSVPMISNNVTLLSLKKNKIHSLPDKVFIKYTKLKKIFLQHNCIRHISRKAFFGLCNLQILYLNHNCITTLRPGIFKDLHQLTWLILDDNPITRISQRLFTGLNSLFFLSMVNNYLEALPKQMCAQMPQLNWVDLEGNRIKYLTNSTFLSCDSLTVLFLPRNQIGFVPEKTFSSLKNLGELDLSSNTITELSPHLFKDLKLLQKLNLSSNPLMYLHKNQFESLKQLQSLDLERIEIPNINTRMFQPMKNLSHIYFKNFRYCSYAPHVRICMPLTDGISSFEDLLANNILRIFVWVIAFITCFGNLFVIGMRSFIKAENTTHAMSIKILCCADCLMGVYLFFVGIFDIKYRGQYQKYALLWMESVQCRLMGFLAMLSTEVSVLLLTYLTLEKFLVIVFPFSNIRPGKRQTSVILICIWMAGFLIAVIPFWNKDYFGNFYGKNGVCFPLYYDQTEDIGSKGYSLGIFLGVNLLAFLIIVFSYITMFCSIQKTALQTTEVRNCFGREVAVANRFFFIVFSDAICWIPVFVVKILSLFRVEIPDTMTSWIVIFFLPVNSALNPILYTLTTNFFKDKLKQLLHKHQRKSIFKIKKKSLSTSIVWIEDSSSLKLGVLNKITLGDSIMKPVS

| Compound | activation | Potency |
| --- | --- | --- |
| O=C(Nc1ccccc1C(=O)NCCN1CCOCC1)c1ccco1 | 4.33% [at 125 µM] (inactive) | – |
| Nc1ncnc2c1ncn2C1OC(CO)C(O)C1O (stereo not given) | – | 7.76 µM (active) |
| O=C(Nc1ccccc1C(=O)NC1CCCCC1)c1ccco1 | 15.2% [at 125 µM] (inactive) | – |
| C=CCSc1nc2c(c(=O)[nH]1)C(C(C)C)C(C#N)=C(N)O2 (stereo not given) | – | 43.6 µM (active) |
| Cc1noc(NS(=O)(=O)c2ccc(N3Cc4ccccc4C3=O)cc2)c1C | – | 11.9 µM (active) |
| O=C(Nc1cccc(C(F)(F)F)c1)c1ccccc1NC(=O)C1CCCCC1 | – | inactive |
| Cc1cccc2cc(C#N)c(SCC(=O)NCc3cccs3)nc12 | – | 19.4 µM (active) |
| COc1ccc(Nc2ncc(C#N)c(N)n2)c(OC)c1 | 2.09% (inactive) | – |
| CCOC(=O)CNC(=O)CSc1ccc2nnc(-c3cccnc3)n2n1 | -13.2% (inactive) | – |
| COc1ccc(CN2C(=O)c3cccnc3C2=O)cc1S(=O)(=O)NC1CCCCC1 | – | 34.6 µM (active) |
| Nc1nnc(CC(=O)N/N=C/c2ccc(-c3ccc(Cl)cc3Cl)o2)s1 | 7.15% (inactive) | – |
| CCCn1c(SCC(=O)Nc2ccc(NC(C)=O)cc2)nc2c1c(=O)n(C)c(=O)n2C | – | 34.6 µM (active) |
| CCOP1(=O)OCC2OC(n3cnc4c(N)ncnc43)C(O)C2O1 (stereo not given) | – | 7.76 µM (active) |
| Cc1c(CCOC(=O)c2cc([N+](=O)[O-])ccc2Cl)sc[n+]1CCCCS(=O)(=O)[O-] | 8.95% (inactive) | – |
| Cn1c(=O)c2c(ncn2CC(=O)N/N=C/c2cn[nH]c2-c2ccc(F)cc2)n(C)c1=O | – | 21.8 µM (active) |
| O=C(CCc1nnc2ccc(NCCCN3CCCC3=O)nn12)NCc1ccccc1Cl | 8.46% (inactive) | – |
| CC(C)n1cnc2c(N(C)c3cccc(Cl)c3)nc(N(CCO)CCO)nc21 | -4.45% (inactive) | – |
| O=C(Nc1ccccc1C(=O)NCc1ccc(Cl)cc1)c1ccco1 | -1.91% [at 125 µM] (inactive) | – |
| Cc1cc(C(=O)COC(=O)Cn2cnc3c2c(=O)n(C)c(=O)n3C)c(C)n1C | – | 15.5 µM (active) |
| O=C(Nc1ccccc1C(=O)NCCc1ccccc1)c1ccco1 | 0.452% [at 125 µM] (inactive) | – |

| Compound | activation | Potency |
| --- | --- | --- |
| Cn1c(=O)c2c(ncn2CC(=O)NC2CCCCC2)n(C)c1=O | – | 48.9 µM (active) |
| CCN(CC)S(=O)(=O)c1ccc2c(c1)N(CC(=O)NCc1ccccn1)C(=O)CO2 | – | 34.6 µM (active) |
| CC(C(=O)Nc1cccnc1)n1cc([N+](=O)[O-])cn1 (stereo not given) | 24% (inactive) | – |
| Cc1cc(C)nc(/N=C(\N)Nc2ccc(S(=O)(=O)Nc3nccc(C)n3)cc2)n1 | – | 34.6 µM (active) |
| CC1CCN(S(=O)(=O)c2ccc3nc(N4CCN(c5ccccc5)CC4)ccc3c2)CC1 | – | 15.4 µM (active) |
| COc1ccc(NC(=O)CSc2nc(-c3ccc(C)cc3)cc(C(F)(F)F)c2C#N)cc1 | 27% [at 44.7 µM] (inactive) | – |
| O=C(Nc1ccccc1C(=O)N1CCOCC1)c1ccco1 | 0.881% [at 125 µM] (inactive) | – |
| Cn1c(N)c(C(=O)CSc2nnc(NC3CCCCC3)s2)c(=O)n(C)c1=O | -14.8% (inactive) | – |
| NS(=O)(=O)c1ccc(CCNC(=O)C2CCN(c3ncnc4c3nc3n4CCCCC3)CC2)cc1 | – | 38.9 µM (active) |
| COC(=O)c1sc(N2C(=O)C(O)=C(C(=O)c3ccc(C)o3)C2c2ccc(F)cc2)nc1C (stereo not given) | – | 2.75 µM (active) |
| Cc1ccc(CN(C)C(=O)c2ccccc2NC(=O)c2ccccc2)o1 | -1.29% [at 125 µM] (inactive) | – |
| Cc1nc2scc(C)n2c(=O)c1S(=O)(=O)N1CCN(c2ccccn2)CC1 | – | 30.9 µM (active) |
| CCCCn1c(SCC(=O)N2CCOCC2)nc2c1c(=O)n(C)c(=O)n2C | – | 38.9 µM (active) |
| Cc1cc(C)c(NC(=O)CS(=O)CC(=O)Nc2ccc(F)cc2F)c(C)c1 (stereo not given) | 4.28% (inactive) | – |
| CCOC(=O)c1sc(NC(=O)CCc2ccc(OC)cc2)nc1C | – | 17.3 µM (active) |
| Cc1ccc(C(=O)Nc2ccccc2C(N)=O)o1 | -1.39% [at 125 µM] (inactive) | – |
| CC1C/C(=N\NC(N)=S)c2cc(Cl)ccc2S1 (stereo not given) | 17.3% (inactive) | – |
| CCc1nnc(NC(=O)CSc2nc(C)nc3c2c(=O)n(C)c(=O)n3C)s1 | – | 10.9 µM (active) |
| CCN(CC)CCCN1C=C2C(=O)C(C)(OC(=O)C3CCCC3)C(=O)C=C2C=C1c1ccsc1 (stereo not given) | -3.37% (inactive) | – |
| O=C(O)c1cc(-c2ccco2)nc2ccc(Br)cc12 | – | 17.3 µM (active) |
